Assay: basal RPMI8226 mitochondrial membrane potential changes, profiling panel, cell-based, JC-1 fluorescence, 24 h, 100 nL compound (AID 1169); further: test concentration not given here
Details: RPMI8226 myeloma, JC-1 mitochondrial potential fluorescence, higher = more signal
Molecule O=C1NC(=O)C2C1C=CC(C(O)c1cc(C(F)(F)F)cc(C(F)(F)F)c1)N2Nc1ccccn1 (stereo not given) has a z-score of 0.372.
With C=C(/C(=C/C[C@H](OC(C)=O)c1ccccc1OCCO)c1cnc2ccccc2c1)C(C)C the z-score was 0.251.
Molecule COC(=O)[C@H](Cc1ccccc1)N1CC2=C[C@@H](C3CC3)n3c(=O)n(C)c(=O)n3[C@H]2[C@@H]1[C@@H](O)Cc1ccccc1 has a z-score of 0.223.
In the case of CC(=O)n1cc(C(O)C2C=CC3C(=O)N(c4ccccc4)C(=O)C3N2Nc2ccc([N+](=O)[O-])cc2)c2ccccc21 (stereo not given), the z-score is reported as -0.412.
Molecule CN1C=C(C(=O)OCCS(C)(=O)=O)C(C(=O)OCCS(C)(=O)=O)=CC(c2ccc(CO)cc2)=CC1C1CC1 (stereo not given) has a z-score of 0.167.
COC(=O)[C@]1(CCC(=O)OC(C)(C)C)N=C(c2ccc(OCCCO)cc2)O[C@@H]1c1ccccc1CN=[N+]=[N-] showed a z-score of -1.16.
C=CCNC(=O)[C@@H]1[C@H]2C(=O)O[C@H](c3ccccc3)[C@H](c3ccccc3)N2[C@H](c2ccc(OCCO)cc2)[C@@]12C(=O)Nc1ccc(C#CCC(C(=O)OC)C(=O)OC)cc12 showed a z-score of -0.907.
In the case of COC(=O)C(CC#Cc1ccc2c(c1)[C@]1(C(=O)N2)[C@H](c2ccc(OCCO)cc2)N2[C@H](c3ccccc3)[C@H](c3ccccc3)OC(=O)[C@H]2[C@@H]1C(=O)N1CCc2cc(OC)c(OC)cc2C1)C(=O)OC, the z-score is reported as -0.929.
In the case of NC(=O)N1C(=O)C2C(C1=O)C1C=C(c3ccc(CO)cc3)C2C(c2cccs2)N1Cc1cccc(OC(F)(F)F)c1 (stereo not given), the z-score is reported as -0.85.
Work on C=CCC(OC(C)=O)[C@@H]1[C@@H](N(Cc2ccc(-c3ccccc3)cc2)C(=O)c2cccc3ccccc23)c2cc(OCCCO)ccc2N1C(=O)c1ccc(-c2ccccc2)cc1 (stereo not given in full) yielded a z-score of -0.745.
Work on COc1cc(NN2C(C(O)c3ccco3)C=CC3C(=O)N(c4ccccc4)C(=O)C32)cc(OC)c1OC (stereo not given) yielded a z-score of 0.187.
Work on CC(C)[Si]1(C(C)C)O[C@@H](c2ccccc2)c2cc(-c3ccc(-c4ccc(Cl)c(Cl)c4)o3)nc(-c3ccccc3)c21 yielded a z-score of -0.395.
Molecule CCOC(=O)C[C@H]1[C@H](OC(=O)c2ccc(C(=O)c3ccccc3)cc2)[C@@H](NC(=O)c2ccc3ccccc3n2)c2cc(OCCCO)ccc2N1C(=O)c1ccccc1 has a z-score of 0.484.
CC(C)C(O)C1C=CC2C(=O)NC(=O)C2N1Nc1ccc(Cl)cc1Cl (stereo not given) gave a z-score of -0.161.
In the case of COc1ccc(C#Cc2ccc3c(c2)[C@]2(C(=O)N3)[C@H](C(=O)Nc3nc4ccccc4s3)[C@H]3C(=O)O[C@H](c4ccccc4)[C@H](c4ccccc4)N3[C@@H]2c2ccc(O)cc2)cc1, the z-score is reported as -1.02.
Molecule COC(=O)[C@@]1(Cc2ccccc2)N=C(c2ccc(OCCCO)cc2)O[C@H]1c1ccccc1 has a z-score of -1.1.
[N-]=[N+]=Nc1ccccc1[C@H]1OC(c2ccc(OCCCO)cc2)=N[C@@]1(CCS(=O)(=O)c1ccccc1)C(N)=O gave a z-score of -1.07.
Work on O=C1C[C@@](C(=O)NC2CC2)(c2ccc([N+](=O)[O-])cc2)[C@@H](c2ccc(CO)cc2I)N1C1CCCCC1 yielded a z-score of -0.36.
For COc1cc2c(cc1OC)CN(C(=O)[C@H]1[C@@H]3C(=O)O[C@@H](c4ccccc4)[C@@H](c4ccccc4)N3[C@@H](c3ccc(O)cc3)[C@]13C(=O)Nc1ccccc13)CC2, the z-score was -0.542.
O=C1O[C@H](c2ccccc2)[C@H](c2ccccc2)N2[C@H]1[C@@H](C(=O)N1CCCCCCC1)[C@]1(C(=O)Nc3ccc(C#CC4=CCCCC4)cc31)[C@H]2c1ccc(OCCO)cc1 gave a z-score of -1.02.
With COC(=O)[C@@]1(CCC(=O)OC(C)(C)C)N=C(c2ccc(OCCCO)cc2)O[C@H]1c1ccccc1N=[N+]=[N-] the z-score was -1.
Molecule O=C1C2C=CC(C(O)c3cc(C(F)(F)F)cc(C(F)(F)F)c3)N(n3cnnc3)C2C(=O)N1Cc1ccccc1 (stereo not given) has a z-score of 0.11.
CCCCCN1CC=CC23O[C@@H]4C=CCCOC(=O)C4[C@H]2C(=O)N(CCCCCO)[C@@H]3C1=O (stereo not given in full) gave a z-score of 0.159.
In the case of COc1ccc([Si](C)(C)[C@@H]2[C@@H](CCO)O[C@]3(C(=O)N(Cc4ccc(N(C=O)c5ccccc5)cc4)c4ccccc43)[C@H]2C)cc1, the z-score is reported as -0.95.
Molecule C=CCOC(=O)[C@H]1[C@@H]2C(=O)O[C@@H](c3ccccc3)[C@@H](c3ccccc3)N2[C@@H](c2ccc(OCCOC(=O)[C@H]3C[C@H]4C(=O)N[C@@H](CCCCNC(C)=O)C(=O)N4[C@H]3c3cccc(OCCO)c3)cc2)[C@]12C(=O)Nc1ccccc12 has a z-score of -0.0898.
With [N-]=[N+]=NCc1ccccc1C[C@]1(C(N)=O)COC(c2ccc(OCCCO)cc2)=N1 the z-score was -0.425.
In the case of C=C(CC1([C@@H](NP(=O)(c2ccccc2)c2ccccc2)[C@H]2C[C@@H]2CCCC)CC1)c1ccccc1, the z-score is reported as -0.968.
CC[C@@H]1C=C(C(=O)O)[C@H](c2ccc(Br)cc2)N1S(=O)(=O)c1ccc(C)cc1 gave a z-score of -0.0108.
In the case of C=C(CCCC)/C(=C/C[C@H](OC(C)=O)c1ccccc1OCCO)c1cc(C(=O)OC)ccc1OC, the z-score is reported as 0.275.
COC(=O)[C@@]1(Cc2ccc(OC)cc2)[C@H]2c3cc(C(=O)N(C)C)n(C)c3C[C@H]2CN1C(=O)c1ccccc1 gave a z-score of -0.701.
With CN(C)CCCCCCNC(=O)[C@H]1C[C@H]2C(=O)N[C@@H](CCCCN)C(=O)N2[C@H]1c1cccc(OCCO)c1 the z-score was -0.636.
For NC(=O)NCC#Cc1ccc2c(c1)[C@]1(C(=O)N2)[C@H](c2ccccc2OCCO)N2[C@H](c3ccccc3)[C@H](c3ccccc3)OC(=O)[C@H]2[C@@H]1C(=O)Nc1nc2ccccc2s1, the z-score was -0.885.
Molecule CC1CC/C=C\[C@H]2OC34C=CCN(C(C)(C)C)C(=O)[C@H]3N(CCO)C(=O)[C@@H]4C2C(=O)O1 (stereo not given in full) has a z-score of -0.0147.
For C=C(COC)/C(=C/C[C@H](OC(C)=O)c1ccc(CO)o1)c1cc(C(=O)OC)ccc1OC, the z-score was -0.0437.
For CNS(=O)(=O)c1ccc(C)cc1, the z-score was -0.049.
